According to PubChem BioAssay (NCI):
Where “and” joins values, the source holds several entries; their conditions need not be identical. Equal values may be shown once. This is part of a sample that, as a whole, favours compounds with a hit. Of some 83,000 tested, about 20% had one in any assay.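 Each cell line was grown in a 96-well plate and treated with one concentration of compound for 48 hours. Values below 10 were considered active.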 Calls of active or inactive are those of the source.

Assays:
Assay in all cases: NCI-60 one-dose screen, 48 h (100 = growth as untreated, 0 = no growth, -100 = all killed)
Conditions in all cases: 10 µM unless noted
SK-MEL-2 melanoma = system: SK-MEL-2 melanoma
EKVX NSCLC = system: EKVX NSCLC
SN12C renal = system: SN12C renal
UO-31 renal = system: UO-31 renal
TK-10 renal = system: TK-10 renal
ACHN renal = system: ACHN renal
CAKI-1 renal = system: CAKI-1 renal
A498 renal = system: A498 renal
CCRF-CEM leukemia = system: CCRF-CEM leukemia
MOLT-4 leukemia = system: MOLT-4 leukemia

Measured: growth

Cc1ccc(Cl)cc1N1CCN(C(=O)[C@@H]2C[C@@H]2c2ccc(F)cc2)CC1
inactive: SK-MEL-2 melanoma 91.7% | EKVX NSCLC 88.3% | SN12C renal 98.9% | UO-31 renal 70.9% | TK-10 renal 100% | ACHN renal 93% | CAKI-1 renal 69.1% | A498 renal 87.2% | CCRF-CEM leukemia 91.5% | MOLT-4 leukemia 78.5%

O=C(NNC(=S)Nc1ccccc1)c1ccncc1
inactive: SK-MEL-2 melanoma 94.3% | EKVX NSCLC 117% | SN12C renal 109% | UO-31 renal 84% | TK-10 renal 102% | ACHN renal 103% | CAKI-1 renal 133% | A498 renal 124% | CCRF-CEM leukemia 93.7% | MOLT-4 leukemia 104%

CCCCCCCCCCCCCCCCCCn1cc(COc2ccc(C=O)cc2)nn1
inactive: SK-MEL-2 melanoma 96.4% | EKVX NSCLC 90.1% | SN12C renal 97.5% | UO-31 renal 93% | TK-10 renal 99.9% | ACHN renal 104% | CAKI-1 renal 104% | A498 renal 105% | CCRF-CEM leukemia 103% | MOLT-4 leukemia 92.4%

COC1=CC(c2ccc[nH]2)=N/C1=C\c1[nH]c(C)c(C(=O)Oc2ccccc2)c1C
active: SK-MEL-2 melanoma -68.6% | EKVX NSCLC -19.9% | SN12C renal 0.383% | UO-31 renal -87.2% | TK-10 renal -6.73% | ACHN renal -90.3% | CAKI-1 renal -23.8% | A498 renal -46.7% | MOLT-4 leukemia 3.87%
inactive: CCRF-CEM leukemia 18.6%

Nc1c(C(=O)Nc2ccncc2)sc2nc3c(cc12)CCCCCCCC3
active: SK-MEL-2 melanoma -86.7% | EKVX NSCLC -31.2% | SN12C renal -65.1% | UO-31 renal -95% | TK-10 renal -75.6% | ACHN renal -98.8% | CAKI-1 renal -94.8% | A498 renal -9% | CCRF-CEM leukemia -37.9% | MOLT-4 leukemia -40.6%

COc1cc(N=Nc2ccc(O)c3ncccc23)c2ncccc2c1
inactive: SK-MEL-2 melanoma 61.3% | EKVX NSCLC 65.8% | SN12C renal 68.6% | UO-31 renal 16.6% | TK-10 renal 69.2% | CAKI-1 renal 17.3% | A498 renal 74.9%
active: ACHN renal 4.47% | CCRF-CEM leukemia 5% | MOLT-4 leukemia 6.75%

O=c1c(/C=C/c2ccco2)nnc2sc(Nc3ccc(Cl)cc3)nn12
inactive: SK-MEL-2 melanoma 95.6% | EKVX NSCLC 90.9% | SN12C renal 107% | UO-31 renal 79% | TK-10 renal 146% | ACHN renal 98.2% | CAKI-1 renal 98.5% | A498 renal 108% | CCRF-CEM leukemia 98% | MOLT-4 leukemia 95.7%

Fc1ccccc1-c1cnn2cc(-c3ccccc3)cnc12
inactive: SK-MEL-2 melanoma 107% | EKVX NSCLC 103% | SN12C renal 92.1% | UO-31 renal 85.6% | TK-10 renal 104% | ACHN renal 101% | CAKI-1 renal 88.8% | A498 renal 87.8% | CCRF-CEM leukemia 93.3% | MOLT-4 leukemia 98.1%

Cc1ccc(C(=O)Nc2nc3c(s2)CN(Cc2ccccc2)CC3)cn1
inactive: SK-MEL-2 melanoma 93% | EKVX NSCLC 90.4% | SN12C renal 89.7% | UO-31 renal 80.5% | TK-10 renal 89.4% | ACHN renal 100% | CAKI-1 renal 65.2% | A498 renal 89.9% | CCRF-CEM leukemia 85.5% | MOLT-4 leukemia 95.6%

Nc1nc(Cl)nc2c1ncn2C1OC(CO)C(O)C1O (stereo not given)
inactive: SK-MEL-2 melanoma 82.9% | EKVX NSCLC 102% and 110% | SN12C renal 30.2% and 28.3% | UO-31 renal 25.1% and 13% | TK-10 renal 82.4% and 87.6% | ACHN renal 65.9% and 61.9% | CAKI-1 renal 25.9% and 41% | A498 renal 96.6%
active: CCRF-CEM leukemia 0.283% and -17% | MOLT-4 leukemia 2.75% and 3.08%

CN(C)CCN1C(=O)c2c(c3c4ccccc4n4c3c3c2c2ccccc2n3C2CC(O)C(O)C4(C)O2)C1=O (stereo not given)
active: ACHN renal -12.6% | MOLT-4 leukemia 0.948%
inactive: SK-MEL-2 melanoma 32.6% | EKVX NSCLC 46.8% | SN12C renal 22.1% | UO-31 renal 24.1% | TK-10 renal 24.6% | CAKI-1 renal 19.6% | A498 renal 32% | CCRF-CEM leukemia 31.1%

O=C(/C=C/c1ccc(F)cc1)Nc1ncc(Cc2ccc(F)cc2)s1
inactive: SK-MEL-2 melanoma 32.3% | EKVX NSCLC 32.1% | SN12C renal 50.6% | UO-31 renal 39% | TK-10 renal 47.2% | ACHN renal 32.5% | CAKI-1 renal 27.5% | A498 renal 21.8% | CCRF-CEM leukemia 34% | MOLT-4 leukemia 30.9%

COc1ccc(N2CCN(S(=O)(=O)c3oc(-c4ccccc4)nc3C#N)CC2)cc1
inactive: SK-MEL-2 melanoma 72.4% | EKVX NSCLC 118% | SN12C renal 68.9% | UO-31 renal 85.9% | TK-10 renal 71.6% | ACHN renal 79.2% | CAKI-1 renal 107% | A498 renal 128%
active: CCRF-CEM leukemia 4.32% | MOLT-4 leukemia 3.95%
